Where “and” joins values, the source holds several entries; their conditions need not be identical. Identical values can stand only once. Records with an inconclusive call do not appear. Unmarked numbers belong to inactive results. Calls of active or inactive are those of the source. Unless noted, calls come from the whole dose curve; as a rule, active = well fitted inhibition curve with a large enough effect; inconclusive = small, poorly fitted or top-dose-only effect; inactive = flat fitted curve, though single readings scatter.
Target: Voltage-gated inwardly rectifying potassium channel KCNH2 (Homo sapiens) (UniProt Q12809)
Test: qHTS Assay for Small Molecule Inhibitors of the Human hERG Channel Activity (AID 588834);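 note: lower thallium flux fluorescence means stronger hERG block; nearly all actives have a fitted effect of over 50% in size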; note: potency is the fitted concentration of half-maximal effect; for activity change, negative = inhibition: top concentration of the series differs between compounds; % is set by controls: 0 for no effect and ±100 for the full control effect
Settings: U2OS BacMam hERG, FluxOR thallium flux fluorescence; series mostly up to 92.2 µM; activity change, negative = inhibition: at the top concentration
How it was run: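 Step 1: BacMam hERG transduction of U2OS, 4 hrs RT. Step 2: overnight 37 °C, plate 2000 cells/well, 4 hr. Step 3: FluxOR load, compound 10 min, stimulate, read fluorescence.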

Sequence of Voltage-gated inwardly rectifying potassium channel KCNH2 (Homo sapiens) (Q12809 whole entry, looked up): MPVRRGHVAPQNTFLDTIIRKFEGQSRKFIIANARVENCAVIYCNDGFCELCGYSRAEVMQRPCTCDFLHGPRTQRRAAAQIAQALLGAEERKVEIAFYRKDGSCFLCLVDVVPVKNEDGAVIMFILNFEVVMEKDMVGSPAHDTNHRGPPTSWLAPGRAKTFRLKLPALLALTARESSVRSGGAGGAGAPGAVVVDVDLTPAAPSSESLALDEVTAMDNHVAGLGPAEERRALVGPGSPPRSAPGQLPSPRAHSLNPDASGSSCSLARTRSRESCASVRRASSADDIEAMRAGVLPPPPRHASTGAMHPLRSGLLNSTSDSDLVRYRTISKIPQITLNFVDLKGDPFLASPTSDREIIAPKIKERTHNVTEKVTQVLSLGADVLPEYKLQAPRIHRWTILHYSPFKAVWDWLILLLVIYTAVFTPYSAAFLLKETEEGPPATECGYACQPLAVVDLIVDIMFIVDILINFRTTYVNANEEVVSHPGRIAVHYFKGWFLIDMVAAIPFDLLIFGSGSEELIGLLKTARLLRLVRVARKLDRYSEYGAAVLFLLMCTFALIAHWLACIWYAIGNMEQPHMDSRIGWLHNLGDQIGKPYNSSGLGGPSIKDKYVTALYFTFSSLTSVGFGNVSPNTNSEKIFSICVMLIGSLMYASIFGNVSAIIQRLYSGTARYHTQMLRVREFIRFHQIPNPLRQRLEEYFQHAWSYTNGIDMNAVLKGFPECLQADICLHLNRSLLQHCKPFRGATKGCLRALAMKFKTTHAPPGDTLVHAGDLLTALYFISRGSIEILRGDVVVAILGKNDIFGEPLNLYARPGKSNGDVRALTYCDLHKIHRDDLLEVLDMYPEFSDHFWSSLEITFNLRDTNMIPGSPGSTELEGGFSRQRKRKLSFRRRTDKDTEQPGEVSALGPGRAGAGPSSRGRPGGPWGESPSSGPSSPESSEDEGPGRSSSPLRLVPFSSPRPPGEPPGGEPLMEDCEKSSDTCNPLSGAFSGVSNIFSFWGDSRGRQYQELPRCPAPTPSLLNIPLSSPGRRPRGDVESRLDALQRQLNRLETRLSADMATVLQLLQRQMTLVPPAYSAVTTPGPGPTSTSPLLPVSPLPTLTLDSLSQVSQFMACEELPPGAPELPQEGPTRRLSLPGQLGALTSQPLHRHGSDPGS

SMILES | activity change, negative = inhibition [%] | Potency
O=C(O)C(Br)Br | 5.85 | –
Cc1ccc(OP(=O)(Oc2ccc(C)cc2)Oc2ccc(C)cc2)cc1 | – | 20 µM (active)
Oc1c(Cl)c(Cl)cc(Cl)c1Cl | -2.09 | –
CN(C)c1ccc(N(C)C)cc1 | 9.87 | –
O=[N+]([O-])c1c(Cl)c(Cl)c(Cl)c(Cl)c1Cl | 32.7 | –
CN1CSC(=S)N(C)C1 | -8.86 | –
ClCC(Cl)Cl | 11.3 | –
C=CC(=O)OCCO | 4 | –
CC(C)Br | 4.16 | –
O=[N+]([O-])c1ccc(O)c([N+](=O)[O-])c1 | 4.79 | –
CC(C)[N+](=O)[O-] | 9.34 | –
CCCC[N+](=O)[O-] | 4.49 | –
Cc1cc(-c2cc(C)c(N)c(C)c2)cc(C)c1N | 1.94 | –
Nc1cc(Cl)ccc1O | 5.02 | –
CCN(N=O)C(N)=O | -10.2 | –
N#CC(Cl)(Cl)Cl | -0.753 | –
CCCCC(CC)COC(=O)c1ccc(C(=O)OCC(CC)CCCC)c(C(=O)OCC(CC)CCCC)c1 (stereo unspecified) | -2.3 | –
O=C(O)C(Br)CBr (stereo unspecified) | -0.324 | –

SMILES | activity change, negative = inhibition [%] | Potency
Nc1c(Br)cc([N+](=O)[O-])cc1[N+](=O)[O-] | -1.55 | –
O=[N+]([O-])c1ccccc1CCl | 14.9 | –
N#CC(Br)Br | 3.26 | –
O=C(O)C(Cl)Br (stereo unspecified) | 1.68 | –
COP(=S)(OC)SCn1nnc2ccccc2c1=O | -14.7 | –
Nc1ccc([N+](=O)[O-])cc1N | 6.32 | –
O=C(O)c1cccc(Cl)c1 | 9.41 | –
Cc1cc(N=Nc2ccccc2C)ccc1N | -3.83 | –
OCCCCO | 1.62 | –
O=[N+]([O-])c1cc(Cl)c(Cl)c(Cl)c1 | 14.5 | –
CC(C)(COCC1CO1)COCC1CO1 (stereo unspecified) | 3.97 | –
COc1ccccc1N | -2.53 | –
CC(C)(C)OOC(=O)c1ccccc1 | 1.21 | –
c1ccc(N=NNc2ccccc2)cc1 | – | 39.8 µM (active)
COC(C)(C)C | 15.5 | –
C(CCOCC1CO1)COCC1CO1 (stereo unspecified) | 4.81 | –
CN(C)c1ccc(N)cc1 | – | 35.5 µM (active)
O=[N+]([O-])/C=C/c1ccccc1 | 1.11 | –

System: not listed separately
Test: qHTS assay for small molecule agonists of the antioxidant response element (ARE) signaling pathway (AID 651741; active = well fitted activation curve with a large enough effect in the signal ratio; the % refers to the signal ratio; note: potency is the fitted concentration of half-maximal effect; for activation: % of control where 0% means no effect)
Settings: HepG2 ARE-bla reporter, beta-lactamase FRET ratio, 16 h; series mostly up to 96 µM; activation: at the top concentration
How it was run: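 Beta-lactamase reporter under ARE control in HepG2 cells, 2,000 per well, was induced by 16 h compound treatment at 37 C. Read-out was fluorescence from LiveBLAzer B/G FRET substrate after 2 h at room temperature.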

SMILES | Potency | activation [%]
O=C(O)C(Br)Br | 2.98 µM (active) | –
Oc1c(Cl)c(Cl)cc(Cl)c1Cl | 66.8 µM (active) | –
CN(C)c1ccc(N(C)C)cc1 | 42.2 µM (active) | –
O=[N+]([O-])c1c(Cl)c(Cl)c(Cl)c(Cl)c1Cl | 37.6 µM (active) and 24.3 µM (active) | –
ClCC(Cl)Cl | – | 0.265
C=CC(=O)OCCO | 37.6 µM (active) | –
O=[N+]([O-])c1ccc(O)c([N+](=O)[O-])c1 | 66.8 µM (active) | –
CC(C)[N+](=O)[O-] | – | -1.87
CCCC[N+](=O)[O-] | – | 6.6
N#CC(Cl)(Cl)Cl | – | 2.89
CCCCC(CC)COC(=O)c1ccc(C(=O)OCC(CC)CCCC)c(C(=O)OCC(CC)CCCC)c1 (stereo unspecified) | – | 3.05
Nc1c(Br)cc([N+](=O)[O-])cc1[N+](=O)[O-] | 37.6 µM (active) | –
N#CC(Br)Br | 42.2 µM (active) | –
O=C(O)C(Cl)Br (stereo unspecified) | 33.5 µM (active) | –
Nc1ccc([N+](=O)[O-])cc1N | 3.76 µM (active) and 2.73 µM (active) | –
O=C(O)c1cccc(Cl)c1 | – | 9.55
Cc1ccc2c(c1N)C(=O)c1ccccc1C2=O | 21.1 µM (active) and 17.2 µM (active) | –
CC(C)(C)OOC(=O)c1ccccc1 | – | 6.04
c1ccc(N=NNc2ccccc2)cc1 | 26.6 µM (active) and 9.69 µM (active) | –
COC(C)(C)C | – | -0.615
C(CCOCC1CO1)COCC1CO1 (stereo unspecified) | 66.8 µM (active) | –

System: not listed separately
Test: qHTS assay for small molecule activators of the p53 signaling pathway (AID 651743; active = well fitted activation curve with a large enough effect in the signal ratio, not every such curve was filed as active; the % refers to the signal ratio; note: % of control where 0% means no effect)
Settings: HCT-116 p53RE-bla, beta-lactamase FRET ratio, 16 h; activation: stronger effect = higher value
How it was run: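 After 16 hours compound treatment at 37 C, HCT-116 cells stably expressing p53RE-driven beta-lactamase were loaded with LiveBLAzer B/G FRET substrate for 2 hours at room temperature. Fluorescence intensity served as the p53 activation read-out.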

SMILES | activation
O=C(O)C(Br)Br | 6.12%
Cc1ccc(OP(=O)(Oc2ccc(C)cc2)Oc2ccc(C)cc2)cc1 | 0.798% and -5.64%
Nc1ccc(Cc2ccc(N)c(Cl)c2)cc1Cl | -1.58%
CN(C)c1ccc(N(C)C)cc1 | 1.85%
Brc1ccc(Oc2ccc(Br)cc2Br)c(Br)c1 | 2.43%
O=[N+]([O-])c1c(Cl)c(Cl)c(Cl)c(Cl)c1Cl | -1.05% and 4.15%
CN1CSC(=S)N(C)C1 | 0.178% and -0.711%
ClCC(Cl)Cl | -0.152%
C=CC(=O)OCCO | 1.07%
CC(C)Br | -2.41%
O=[N+]([O-])c1ccc(O)c([N+](=O)[O-])c1 | 9.63%
CC(C)[N+](=O)[O-] | -2.67%
Cc1cc(-c2cc(C)c(N)c(C)c2)cc(C)c1N | -3.17%
Nc1cc(Cl)ccc1O | -1.47%
CCN(N=O)C(N)=O | 0.306%
CCCCC(CC)COC(=O)c1ccc(C(=O)OCC(CC)CCCC)c(C(=O)OCC(CC)CCCC)c1 (stereo unspecified) | -1.5%
O=C(O)C(Br)CBr (stereo unspecified) | 3.2%

SMILES | activation
Nc1c(Br)cc([N+](=O)[O-])cc1[N+](=O)[O-] | -4.7%
O=[N+]([O-])c1ccccc1CCl | -1.05%
Cc1cc(C)cc(OP(=O)(Oc2cc(C)cc(C)c2)Oc2cc(C)cc(C)c2)c1 | -0.0195%
O=C(O)C(Cl)Br (stereo unspecified) | 0.485%
COP(=S)(OC)SCn1nnc2ccccc2c1=O | 1.84% and 3.37%
Nc1ccc([N+](=O)[O-])cc1N | -2.47%
Cc1cc(N=Nc2ccccc2C)ccc1N | -4.82% and -5.43%
OCCCCO | -4.12%
O=[N+]([O-])c1cc(Cl)c(Cl)c(Cl)c1 | -1.35%
CC(C)(COCC1CO1)COCC1CO1 (stereo unspecified) | 6.6%
Cc1ccc2c(c1N)C(=O)c1ccccc1C2=O | 7.91% and 8.94%
CC(C)(C)OOC(=O)c1ccccc1 | -3.4% and 2.14%
c1ccc(N=NNc2ccccc2)cc1 | -4.25% and -0.499%
COC(C)(C)C | -2.31%
C(CCOCC1CO1)COCC1CO1 (stereo unspecified) | 15.9%
CN(C)c1ccc(N)cc1 | -3.55%
O=[N+]([O-])/C=C/c1ccccc1 | 10.5%

Source: PubChem BioAssay (NCATS)
